Where “and” joins values, the source holds several entries; their conditions need not be identical. Equal entries are not always repeated. The whole screen tested about 5,500 compounds, of which about 2,000 (36%) were called active. About 18% were inconclusive and are not listed. No stated cut-off is given here; in the data, active means normalized growth mostly below about 0.91 (no sharp cut-off); inconclusive means no clear call, values can overlap the other calls; inactive means mostly above about 0.92. The list shows a part of the results.
Assay: chemical genetic growth profiling, strain panel (AID 1159580);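 further: tested at 20 µM; growth read once vehicle control cultures reached saturation at 30 °C; 1 = growth at the plate median or of vehicle wells; lower values mean less growth of the strain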
Conditions: S. cerevisiae deletion strains, growth OD

Measured: normalized growth

CC1(C)OC(=O)NC1=O
inactive: locus YAL021C, strain ccr4, active compounds read low 0.996 | locus YAL026C, strain drs2, active compounds read low 0.976 | locus YAL030W, strain snc1, active compounds read low 1.01 | locus YBL061C, strain skt5, active compounds read low 1.02 | locus YBR009C, strain hhf1, active compounds read low 1 | locus YBR021W, strain FUR4, active compounds read low 0.996 | locus YBR023C, strain chs3, active compounds read low 1.01 | locus YBR171W, strain sec66, active compounds read low 1.01 | locus YBR229C, strain ROT2, active compounds read low 0.984 | locus YBR231C, strain swc5, active compounds read low 1.04 | locus YBR279W, strain paf1, active compounds read low 1.01 | locus YCL011C, strain gbp2, active compounds read low 1 | locus YCL016C, strain dcc1, active compounds read low 1 | locus YCL029C, strain bik1, active compounds read low 0.969 | locus YCL069W, strain vba3, active compounds read low 1 | locus YCR088W, strain abp1, active compounds read low 0.994 | locus YDL005C, strain med2, active compounds read low 0.997 | locus YDL035C, strain GPR1, active compounds read low 1.04 | locus YDL040C, strain nat1, active compounds read low 1.01 | locus YDL074C, strain BRE1, active compounds read low 0.986 | locus YDL101C, strain DUN1, active compounds read low 0.981 | locus YDL134C, strain PPH21, active compounds read low 1.02 | locus YDL185W, strain tfp1, active compounds read low 0.979 | locus YDL192W, strain arf1, active compounds read low 0.985 | locus YDR001C, strain nth1, active compounds read low 0.992 | locus YDR069C, strain doa4, active compounds read low 1.03 | locus YDR101C, strain arx1, active compounds read low 1 | locus YDR137W, strain rgp1, active compounds read low 1 | locus YDR159W, strain sac3, active compounds read low 0.983 | locus YDR162C, strain NBP2, active compounds read low 1.01 | locus YDR195W, strain ref2 1.01 | locus YDR297W, strain sur2, active compounds read low 1.02 | locus YDR318W, strain mcm21, active compounds read low 0.98 | locus YDR334W, strain swr1, active compounds read low 0.993 | locus YDR335W, strain msn5, active compounds read low 1.02 | locus YDR388W, active compounds read low 0.98 | locus YDR392W, strain spt3, active compounds read low 0.944 | locus YDR502C, strain sam2, active compounds read low 0.994 | locus YEL003W, strain gim4, active compounds read low 1 | locus YEL037C, strain rad23, active compounds read low 0.992 | locus YEL061C, strain CIN8 (second series), active compounds read low 0.991 | locus YEL061C, strain CIN8, active compounds read low 0.991 | locus YER015W, strain faa2, active compounds read low 1.01 | locus YER016W, strain bim1, active compounds read low 1.01 | locus YER110C, active compounds read low 0.965 | locus YER111C, strain swi4, active compounds read low 0.993 | locus YER155C, strain BEM2 (second series), active compounds read low 0.972 | locus YER155C, strain BEM2, active compounds read low 0.994 | locus YER167W, strain BCK2, active compounds read low 0.997 | locus YFR010W, strain ubp6, active compounds read low 1.03 | locus YGL078C, strain dbp3, active compounds read low 0.975 | locus YGL086W, strain mad1, active compounds read low 1 | locus YGL167C, strain pmr1, active compounds read low 1.01 | locus YGL173C, strain kem1, active compounds read low 1.04 | locus YGL227W, strain vid30, active compounds read low 0.968 | locus YGL240W, strain doc1, active compounds read low 1.02 | locus YGL248W, strain PDE1, active compounds read low 0.985 | locus YGL253W, strain hxk2, active compounds read low 1.01 | locus YGR078C, strain PAC10, active compounds read low 0.992 | locus YGR135W, strain pre9, active compounds read low 0.958 | locus YGR252W, strain gcn5, active compounds read low 0.969 | locus YHR013C, strain ard1, active compounds read low 1.01 | locus YHR027C, strain rpn1, active compounds read low 1.01 | locus YHR030C, strain SLT2, active compounds read low 0.994 and 1.03 | locus YHR079C, strain IRE1 (second series), active compounds read low 0.983 | locus YHR079C, strain IRE1, active compounds read low 1.02 | locus YHR094C, strain hxt1, active compounds read low 0.972 | locus YHR129C, strain ARP1, active compounds read low 0.998 | locus YHR142W, strain chs7, active compounds read low 1 | locus YHR200W, strain rpn10, active compounds read low 0.981 | locus YIL066C, strain RNR3, active compounds read low 0.993 | locus YIL073C, strain SPO22, active compounds read low 0.952 | locus YIL125W, strain kgd1, active compounds read low 0.988 | locus YIR030C, strain dcg1, active compounds read low 0.972 | locus YJL092W, strain hpr5, active compounds read low 0.989 | locus YJL095W, strain BCK1 (second series), active compounds read low 1.01 | locus YJL095W, strain BCK1, active compounds read low 0.981 and 0.994 | locus YJL115W, strain asf1, active compounds read low 0.992 | locus YJL129C, strain trk1, active compounds read low 0.94 | locus YJL134W, strain LCB3, active compounds read low 0.992 | locus YJL154C, strain vps35, active compounds read low 0.995 | locus YJL164C, strain tpk1, active compounds read low 0.994 | locus YJL166W, strain qcr8, active compounds read low 1.03 | locus YJL168C, strain set2, active compounds read low 0.974 | locus YJL187C, strain SWE1 (second series), active compounds read low 0.98 | locus YJL187C, strain SWE1, active compounds read low 1.02 | locus YJR043C, strain POL32, active compounds read low 1.03 | locus YJR066W, strain TOR1, active compounds read low 0.957

— PubChem BioAssay AID1159580 (chemical genetic matrix, 2015)
